Compound activity: PubChem BioAssay, National Center for Advancing Translational Sciences (NCATS)
Most compounds without a hit are left out; they make up all but 10% or so of the library.
G9a block = G9a (human) methyltransferase inhibition; Q96KQ7; AID 504332; hit rate 8.8% among 350,000; Potency, µM (series often up to 102 µM), hits mostly inhibitors; G9a H3K9 monomethylation, AlphaScreen, 2 h; further: nearly all actives have a fitted effect of over 75% in size
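Quantitative HTS format: methyltransferase activity on a biotin-tagged H3K9 peptide is measured by AlphaScreen, using a rabbit anti-monomethyl-H3K9 antibody with streptavidin donor and anti-IgG acceptor beads. Final levels are 20 nM enzyme, 500 nM peptide, 20 uM SAM; 2 h RT.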
JMJD2A Tudor inh = inhibitors of human JMJD2A Tudor domain; O75164; AlphaScreen JMJD2A-Tudor / H3K4me3 peptide binding; Potency, µM (doses to about 114 µM), actives largely listed as inhibitors; hit rate 4.4% among 390,000; AID 504339; further: nearly all actives have a fitted effect of over 50% in size
BAZ2B block = inhibitors of human BAZ2B bromodomain; hit rate 4.4% among 360,000; AlphaScreen BAZ2B-H3K14Ac peptide displacement; Potency, µM (series often up to 114 µM), usual class: inhibitors; Q9UIF8; further: nearly all actives have a fitted effect of over 60% in size
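In this displacement format the biotinylated H3(5-23) peptide acetylated at Lys14 serves as ligand at 50 nM, with BAZ2B at 50 nM in PBS pH 7.4 containing 0.01% Tween-20. Donor and acceptor beads are 10 ug/mL final.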
CtBP-E1A inh = blocks the CtBP interaction with E1A. AlphaScreen GST-E1A/His-CtBP binding, 1536-well; stronger effect = lower value. activity change, % (no concentration beside the values). hit rate 0.49% among 340,000; in the data active means activity change below about -65%; inconclusive means mostly about -30% to -63%
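Steps: dispense buffer (Tris pH 8.0, NaCl 300 mM, TCEP 1 mM, BSA, Tween 20); add 5X protein mix (GST-E1A, His-CtBP, 125 nM each); pin 23 nL compound; 2 h at 37 °C, dark; add 5X beads (50 ug/mL); 1 h; read.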
Six1-Eya2 blk = inhibitors of human Six1/Eya2 interaction. AID 651725. hit rate 0.56% among 360,000. activity change, % (no concentration beside the values). Q15475+O00167. AlphaScreen GST-Six1/His-Eya2 binding, biochemical; stronger effect = lower value; in the data active means activity change below about -65%; inconclusive means mostly about -30% to -63%
Target sequence (O00167 whole entry, looked up): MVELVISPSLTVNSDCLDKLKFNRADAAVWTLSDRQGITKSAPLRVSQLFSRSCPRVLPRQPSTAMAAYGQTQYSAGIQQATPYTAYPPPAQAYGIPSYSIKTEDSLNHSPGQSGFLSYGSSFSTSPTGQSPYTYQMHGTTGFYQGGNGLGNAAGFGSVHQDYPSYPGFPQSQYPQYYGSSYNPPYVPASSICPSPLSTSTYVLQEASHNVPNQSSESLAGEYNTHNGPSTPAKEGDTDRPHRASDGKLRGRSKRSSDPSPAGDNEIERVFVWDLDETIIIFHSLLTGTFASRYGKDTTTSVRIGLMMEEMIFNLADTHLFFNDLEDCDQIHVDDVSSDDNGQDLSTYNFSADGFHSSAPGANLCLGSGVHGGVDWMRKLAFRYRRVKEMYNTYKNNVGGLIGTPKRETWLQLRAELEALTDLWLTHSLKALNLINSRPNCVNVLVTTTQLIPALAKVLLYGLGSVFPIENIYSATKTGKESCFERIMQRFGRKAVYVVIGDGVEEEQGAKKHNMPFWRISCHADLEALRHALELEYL
Target sequence (Q15475 whole entry, looked up): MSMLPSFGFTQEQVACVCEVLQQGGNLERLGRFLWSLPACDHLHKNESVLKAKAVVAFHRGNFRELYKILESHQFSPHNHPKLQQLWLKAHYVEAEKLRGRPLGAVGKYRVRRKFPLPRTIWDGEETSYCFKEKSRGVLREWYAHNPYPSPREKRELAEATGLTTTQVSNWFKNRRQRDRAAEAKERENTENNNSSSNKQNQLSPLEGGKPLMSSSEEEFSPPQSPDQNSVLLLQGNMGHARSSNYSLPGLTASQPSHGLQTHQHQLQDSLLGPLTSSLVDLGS
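AlphaScreen with GST-Six1 and His-Eya2 (5X mix: 250 nM and 500 nM), glutathione donor and nickel acceptor beads; buffer 50 mM Tris pH 8.0, 300 mM NaCl, 1 mM TCEP; 1 h at 37 C in the dark.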
HP1b chromo inh = HP1-beta chromodomain-methylated histone interaction inhibition | P83916 | AlphaScreen HP1-beta / biotin-H3K9me3 peptide binding | Potency, µM (titrated, usually from 114 µM), most hits filed as inhibitors | hit rate 0.56% among 390,000 | AID 540317; further: nearly all actives have a fitted effect of over 70% in size
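HP1-beta protein (50 nM final) preincubated 30 min at room temperature with biotinylated H3(1-18)K9me3 peptide (50 nM) in PBS pH 7.4, 0.01% Tween-20, then compound added for 30 min. AlphaScreen streptavidin donor/nickel chelate acceptor beads (10 ug/mL final), 30 min dark, luminescence read.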
A number is an active result; n = inactive; u = inconclusive; x = not tested or not shown; [ ] = remark or other dose. Unless noted, the call rests on the fitted dose curve; in most records, active means well fitted inhibition curve with a large enough effect; inconclusive means small, poorly fitted or top-dose-only effect; inactive means no such curve, though single readings can be large or run the other way.

SMILES | G9a block | JMJD2A Tudor inh | BAZ2B block | CtBP-E1A inh | Six1-Eya2 blk | HP1b chromo inh
O=C(CSc1nnc2c(n1)[nH]c1ccccc12)Nc1nncs1 | n | n | n | n | u | n
C=CCn1c(CNc2ccccc2)nnc1SCC(=O)N/N=C/c1ccccc1O | n | u | n | u | -72 | n
COC(=O)c1ccc(CN2CCc3ccc(NC(=O)c4ccncc4)cc3C2)cc1 | 50µM | n | n | n | n | n
Cc1ncc(CN2CCCC(C(=O)Nc3ccc(-c4ccco4)cc3)C2)cn1 (stereo not drawn) | n[0.501 µM] | n | 79.4µM | x | n | n
CN(C)c1ccc(N2C(=NC(=O)COc3ccccc3)SC3CS(=O)(=O)CC32)cc1 (stereo not drawn) | 50µM | u | u | n | n | n
CCN1CCN(c2nnc(-n3cccc3C(=O)Nc3cccc(OC)c3)s2)CC1 | n | n | n | x | x | n
COc1ccc(Cl)cc1NC(=O)C(C)Sc1n[nH]c(N)n1 (stereo not drawn) | n | n | n | n | n | n
COCC(C)N=C1NN=C(c2ccc(NC(C)=O)cc2)CS1 (stereo not drawn) | 11.2µM | n | u | n | n | n
Cc1ccccc1NC(=S)NC(=O)/C=C/c1ccco1 | x | u | 56.2µM | n | n | u
CN1CC[C@H](CN2c3ccccc3Sc3ccccc32)C1 | 16µM | x | x | x | x | x
CCn1ccc2cc(S(=O)(=O)N3CCC(C(=O)NCCc4ccccc4)CC3)ccc21 | n | n | n | x | x | n
CN1CCN(c2ccc([N+](=O)[O-])cc2/C=N/NC(=O)c2ccc(F)cc2)CC1 | u | n | n | n | n | n
S=C1CSc2ccccc2N1 | u | n | n | n | n | n
Cn1c(=O)oc2cc(S(=O)(=O)N3CCCC(C(=O)N4CC=C(c5ccccc5)CC4)C3)ccc21 (stereo not drawn) | 50.1µM | x | n | x | x | x
CN1CCN(C(=O)CCS(=O)(=O)c2cc3c(cc2Cl)NC(=O)CO3)CC1 | n | n | n | n | n | n
Cc1c(C(=O)c2ccc(F)cc2F)c2ccccn2c1CCC#N | 8.9µM | n | 18µM | n | n | n
CCN(CCNCC(O)COCc1ccc(Cl)cc1)c1cccc(C)c1 (stereo not drawn) | 7.9µM | 0.89µM | 20µM | n | n | 40µM
Cc1cc(C(F)F)n2nc(C(=O)Nc3sc4c(c3C(N)=O)CCC4)nc2n1 | 39.8µM | n | n | n | u | n
COc1ccc(C2Nc3ccccc3C(=O)N2Cc2ccccc2Cl)cc1COc1ccc(NC(C)=O)cc1 (stereo not drawn) | x | n | x | x | x | x
O=C1OC(c2ccc(F)cc2)=C/C1=C\c1ccc(O)cc1 | 35µM | n | n | x | n | n
COc1ccc(CCN(C)Cc2c(O)ccc3ccccc23)cc1OC | 8.9µM | 50µM | n | n | n | n
O=Cc1cn(CCC(=O)O)nc1-c1cccc(Cl)c1 | n | n | n | n | n | n
C/C(CC(=O)NCc1ccc(F)cc1)=N\NC(N)=S | u | u | u | n | n | u
Cc1nn(C(=O)c2ccc(Cl)cc2)c(C)c1S(=O)(=O)N1CCCCCC1 | n | n | n | x | x | n
N#Cc1ccc(S(=O)(=O)N2CCCCC2c2cc(C(=O)NCc3ccccc3)no2)cc1 (stereo not drawn) | x | x | x | n | n | x
SMILES | G9a block | JMJD2A Tudor inh | BAZ2B block | CtBP-E1A inh | Six1-Eya2 blk | HP1b chromo inh
COc1cccc(/C=N/NC(=O)C(=O)N/N=C/c2cccc(OC)c2O)c1O | n | 100µM | 50.1µM | u | u | n
C/C=C/c1ccc(OCC(O)CNCC(c2ccc(OC)cc2)N(C)C)c(OC)c1 (stereo not drawn) | u | 22µM | 18µM | n | n | n
CCOC(=O)N1CCN(C(=O)c2oc3ccc(S(=O)(=O)N4CC(C)CC(C)C4)cc3c2C)CC1 (stereo not drawn) | n[0.501 µM] | n | n | n | n | n
S=C(NCc1ccccn1)Nc1cccc(Cl)c1 | n[0.501 µM] | u | n | n | n | n
Cn1cc(CN2CCc3ccccc3C2)c2ccccc21 | u | n | n | n | n | n
CC=C1COC(C(=O)NCCOCCO)(C(F)(F)F)C=C1C=C(C)C (stereo not drawn) | x | n | x | x | x | n
N#Cc1cc(NC(=O)c2ccc(F)cc2)c(=O)n2c1[nH]c1ccccc12 | 3.55µM | x | n | x | x | x
O=C(N/C(=C\c1ccco1)C(=O)N1CCCC1CO)c1ccccc1 (stereo not drawn) | 16µM | n | n | n | n | n
CCOC(=O)CN1C(=O)S/C(=C\c2ccc(-c3ccc(C(=O)O)c(Cl)c3)o2)C1=O | 50µM | 79µM | u | n | n | n
COc1ccc2nc(SC(C)C(=O)NCC(=O)Nc3ccc(F)c(F)c3F)[nH]c2c1 (stereo not drawn) | 50.1µM | n | n | n | n | n
